Binding response (% of control) data for 91 compounds are collected here from PubChem BioAssay AID1441 (NMMLSC, 2008).

About 830 (0.38%) of roughly 220,000 compounds were called active. The list comes from a sample in which actives are over-represented; it also holds similar structures and randomly drawn compounds. Unmarked numbers belong to inactive results. The rule behind the calls is not given here.

The target in this test is Regulator of G-protein signaling 16 (Homo sapiens) + Guanine nucleotide-binding protein G(o) subunit alpha (Homo sapiens) (UniProt O15492+P09471). As to the kind of experiment: RGS16-Galphao interaction inhibitors and enhancers – biochemical, human proteins, multiplexed bead flow cytometry, primary screen (AID 1441).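 Note: Galphao activated by GDP with aluminum fluoride before binding.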 The settings on record: bead-based flow cytometry RGS16-Galphao binding, fluorescence; at 10 µM; actives lie on both sides. On the technique in general: A flow cytometer gives signals particle by particle.
Chain of Regulator of G-protein signaling 16 (Homo sapiens) + Guanine nucleotide-binding protein G(o) subunit alpha (Homo sapiens) (O15492 whole entry, looked up): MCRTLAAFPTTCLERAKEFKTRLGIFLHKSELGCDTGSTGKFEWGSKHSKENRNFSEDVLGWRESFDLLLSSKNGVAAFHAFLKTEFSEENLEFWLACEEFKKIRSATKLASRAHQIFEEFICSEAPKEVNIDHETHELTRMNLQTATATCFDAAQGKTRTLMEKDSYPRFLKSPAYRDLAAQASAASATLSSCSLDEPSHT
Chain of Regulator of G-protein signaling 16 (Homo sapiens) + Guanine nucleotide-binding protein G(o) subunit alpha (Homo sapiens) (P09471 whole entry, looked up): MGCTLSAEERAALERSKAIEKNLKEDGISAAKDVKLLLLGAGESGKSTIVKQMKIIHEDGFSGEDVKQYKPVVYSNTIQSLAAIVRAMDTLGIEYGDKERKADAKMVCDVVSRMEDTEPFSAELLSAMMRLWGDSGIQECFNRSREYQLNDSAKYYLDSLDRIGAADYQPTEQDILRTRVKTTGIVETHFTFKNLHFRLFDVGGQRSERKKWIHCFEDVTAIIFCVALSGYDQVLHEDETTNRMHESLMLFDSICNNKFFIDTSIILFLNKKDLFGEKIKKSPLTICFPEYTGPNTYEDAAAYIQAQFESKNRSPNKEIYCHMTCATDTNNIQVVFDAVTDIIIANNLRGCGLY
With `CC(C)(C)NC(=O)COC(=O)c1cc(Cl)ccc1[N+](=O)[O-]`, the binding response (% of control) was 100%.
Then `Cc1cc(F)ccc1S(=O)(=O)Nc1ncnc2scc(-c3ccc(F)cc3)c12`, with 95.8%; and `COc1ccc(CN(Cc2ccc(OC)cc2)C(=O)c2cccs2)cc1`, with 99%; and `CC1(C)C=C2[C@H]3CC[C@@H]4[C@@]5(C)CCC(=O)C(C)(C)[C@@H]5CC[C@@]4(C)[C@]3(C)CC[C@@]2(C(=O)O)CC1`, with 267% [activator] (active).
Take `O=C(Cn1ncc(N2CCCC2)c(Br)c1=O)c1ccc(Cl)cc1`: the binding response (% of control) is 103%.
The figure for `Cc1cc(C)n(CC(O)CN(c2ccccc2)S(=O)(=O)c2ccc3ccccc3c2)n1` (stereo unspecified) is -6.51% (active); for `O=C(NCCc1ccccc1)/C(=C\c1ccc([N+](=O)[O-])cc1)NC(=O)c1ccccc1` it is 101%; for `CCOC(=O)C1=C(C)NC(=O)N(C(C)=O)C1c1ccc(Cl)cc1` (stereo unspecified) it is 109%.
The figure for `COc1cccc(C(=O)NCCSc2ccc(Br)cc2)c1` is 11.1% (active).
The figure for `N#Cc1c(N2CCCCC2)nc(N)c2c(N)nc(SCC(=O)O)cc12` is 114%.
With `CSc1sc(C(=O)NNC(=O)c2ccc(Cl)cc2)c2c1C=CCC2`, the binding response (% of control) was 92.2%.
Then `CC(Sc1nnc2c(n1)C1CCC2(C)C1(C)C)C(=O)Nc1ccccc1` (stereo unspecified), with 102%.
The figure for `CN1CCN(c2ccc(CNS(=O)(=O)c3cccc(F)c3)cc2)CC1` is 104%; for `O=C(Nc1cccc(-c2nc3ccccc3[nH]2)c1)c1ccc(C(=O)Nc2cccc(-c3nc4ccccc4[nH]3)c2)cc1` it is 219% [activator] (active); for `COc1ccccc1C1CCN(C(=S)Nc2ccc(Br)cc2)CC1` it is 98%.
The figure for `COc1cc(C(=O)Nc2cc(C(F)(F)F)ccc2-n2cncn2)cc(OC)c1OC` is 98.2%; for `COc1cc(C2/C(=C(\O)c3ccc4c(c3)CC(C)O4)C(=O)C(=O)N2Cc2ccco2)ccc1O` (stereo unspecified) it is -10.7% (active); for `Cc1ccc(SCCC(=O)OCC(=O)Nc2ncc(Cl)cc2Cl)cc1` it is 106%.
Regarding `COC(=O)C1=C(Nc2ccc(C)cc2)C=C(C)C(C(=O)OC)C1c1ccc(F)cc1` (stereo unspecified), the binding response (% of control) was 109%.
Then `O=S(=O)(c1ccccc1)N(CC(O)CN1CCCCC1)c1ccccc1` (stereo unspecified), with 96.4%; and `Cc1ccc(C)c(NC(=O)C(OC(=O)c2ccc(C)s2)c2ccccc2)c1` (stereo unspecified), with 112%.
The figure for `CCSc1ccccc1C(=O)NCc1ccc(OC)cc1` is 98.1%.
Turning to `O=C(COC(=O)/C=C/c1ccc2c(c1)OCO2)NC1CCS(=O)(=O)C1` (stereo unspecified), the binding response (% of control) is 98.5%.
The figure for `Cc1ccc(N2C(=O)C(Cc3ccccc3)NC2=S)cc1` (stereo unspecified) is 102%; for `COc1ccc(-n2c(SCC(=O)OC(C)C)nnc2-c2ccccn2)cc1` it is 242% [activator] (active).
Regarding `O=c1c(-c2ccc(Cl)cc2)[n+]([O-])c2ccccc2n1OCc1nc2ccccc2[nH]1`, the binding response (% of control) is 108%.
The figure for `CCC(C)N(C(=O)COC(=O)C1C(C(=O)OC)=C(C)NC(C)=C1C(=O)OC)C1CCS(=O)(=O)C1` (stereo unspecified) is 104%.
The figure for `Cc1ccc(SCC2=NNC(=O)C2)cc1` is 110%; for `CCCOc1ccc(Cc2c(Cl)nc(SC)nc2NC)cc1` it is 97.7%; for `CC(C)c1nc(CNC(=O)CC2C(=O)NCCN2Cc2ccoc2)cs1` (stereo unspecified) it is 105%.
On to `COc1ccc(/C=N/n2nnnc2N)cc1OC`, for which the binding response (% of control) was 125%.
The figure for `Cc1ccc(Cl)cc1NC(=S)N(CCN(C)C)Cc1cccs1` is 99.5%; for `CCOC(=O)C1Sc2[nH]c(=O)sc2C(c2ccc(Cl)cc2)C1C(=O)OCC` (stereo unspecified) it is -39.2% (active).
The figure for `COc1ccccc1-n1c(=S)[nH]c2c(sc(=S)n2-c2ccc(C)cc2C)c1=O` is 94.4%; for `CCOC(=O)CSc1nc2c(c(=O)n(C)c(=O)n2C)n1Cc1ccccc1F` it is 102%.
Consider `CCN(CC(=O)Nc1ccc(Cl)c(S(=O)(=O)N(C)C)c1)Cc1nc2ccccc2c(=O)[nH]1`, for which the binding response (% of control) is 107%.
Take `CC1CCN(Cc2nc(-c3ccc(Cl)cc3)no2)CC1`: the binding response (% of control) was 108%.
The figure for `CCOc1c(Nc2cccc(Cl)c2)c(=O)c1=O` is 119%.
For `C=CCn1c(Cn2nnc3ccccc32)nnc1SCC(=O)N/N=C/c1cc(Br)cc(OC)c1O`, the binding response (% of control) is -35.2% (active).
The figure for `C/C=C/c1ccc(OCCCCN2CCC(C)CC2)c(OC)c1` is 95%; for `CCOc1ccccc1NC(=O)c1cc(S(=O)(=O)N2CCC3(CC2)OCCO3)ccc1F` it is 4.15% (active); for `CC(C)(CNC(=O)c1ccc(Cl)c(S(=O)(=O)N2CCc3ccccc3C2)c1)N1CCOCC1` it is 96.9%.
The figure for `COc1ccccc1C(=O)n1nc(-c2ccccc2)nc1N` is 102%.
Then `CC(=O)N1N=C(c2ccncc2)OC1(Cc1ccccc1)Cc1ccccc1`, with 96.5%.
With `Clc1ccc(C2CC(c3cccs3)n3ncnc3N2)cc1Cl` (stereo unspecified), the binding response (% of control) is 103%.
Regarding `O=C(NCCc1c[nH]c2ccc(Cl)cc12)c1ccc([N+](=O)[O-])cc1`, the binding response (% of control) is 112%.
The figure for `Cc1cc(OCCN2CCCC2)cc(C(C)C)c1` is 93.3%.
The figure for `CC(C)Oc1ccc(CCc2nnc(SCC(=O)O)n2-c2ccccc2)cc1` is 99.7%.
As to `CCS(=O)(=O)c1cc([N+](=O)[O-])c(Sc2ccccc2N)s1`, the binding response (% of control) was 91.4%.
The figure for `Cc1cc(C)cc(N(C(C)C(=O)Nc2c(C)n(C)n(-c3ccccc3)c2=O)S(C)(=O)=O)c1` (stereo unspecified) is 109%; for `Cc1cc(NC(=O)COc2ccc(Cl)cc2Cl)n(CCC#N)n1` it is 93.4%; for `CCCC1C(c2ccccc2)C(C#N)(C#N)C2(C#N)CC1(N)NC2=O` (stereo unspecified) it is 178% [activator] (active).
Then `C=CCNC(=O)/C(=C\c1cccc([N+](=O)[O-])c1)NC(=O)c1ccccc1`, with 98%; and `COc1cc(OC)c(C(=O)N2CCCC2)cc1OC`, with 100%; and `N#Cc1ccc(CSc2nnc3ccccn23)cc1`, with 101%.
Then `COc1ccccc1-n1c(-c2cc(-c3ccco3)[nH]n2)n[nH]c1=S`, with -1.14% (active); and `O=C(O)Cc1sc(-c2ccc(C(=O)O)cc2)nc1-c1ccccc1`, with 99.1%.
Consider `CC1Cc2ccccc2N1CC(=O)Nc1ccc(S(N)(=O)=O)cc1` (stereo unspecified), for which the binding response (% of control) was 93.2%.
The figure for `NCCCCCC(=O)N/N=C/c1ccc2nccnc2c1` is 105%; for `CN1CCN(S(=O)(=O)c2ccc(N3CCN(S(=O)(=O)c4cccs4)CC3)nc2)CC1` it is 98.8%; for `CCOC(=O)N1CCN(C(=O)COc2ccc(Cl)cc2C)CC1` it is 97.8%.
The figure for `CCCC(=O)n1nc(-c2ccccc2)nc1N` is 14.9% (active); for `COC(C[C@H](O)CC(=O)COCc1ccccc1)OC` it is 110%.
Then `COc1ccc(CC(=O)n2nc(-c3cccnc3)nc2N)cc1`, with 93.8%; and `Cn1c(=O)c2c(n(Cc3ccccc3)c1=O)NC(=O)C2CC(=O)N1CCc2ccccc2C1` (stereo unspecified), with -1.02% (active).
As to `O=C(Nc1nc2c(F)cc(F)cc2s1)C1COc2ccccc2O1` (stereo unspecified), the binding response (% of control) was 99.5%.
As for `Cc1ccc(N2C(=O)C3C(c4ccccc4)(C2=O)C3(c2ccccc2)c2ccccc2)cc1` (stereo unspecified), the binding response (% of control) was 13.2% (active).
As for `Cc1cccc(NC(=O)c2nc[nH]c2C(=O)NCC(=O)OCc2ccccc2)c1`, the binding response (% of control) was 110%.
Then `CC(C)=NN1C(=O)c2ccccc2NC1(C)C`, with 120%; and `O=C(/C=C/c1ccco1)Nc1cccc(-c2nc3ccccc3[nH]2)c1`, with 98.3%.
Then `Nc1ccccc1C(=O)NC1CCCCNC1=O` (stereo unspecified), with 95.3%.
Take `C/C(=C/C(=O)N1CCN(C)CC1)C(=O)O`: the binding response (% of control) is 234% [activator] (active).
Then `NC(=O)c1nnsc1-c1ccc(-c2snnc2C(N)=O)cc1`, with 103%; and `Cn1nc(C(C)(C)C)c([N+](=O)[O-])c1C(N)=O`, with 98.6%; and `CCC(C)NC(=O)C1c2ccccc2Oc2ccccc21` (stereo unspecified), with 103%.
Then `CCOC(=O)CSc1nc2c(c(=O)n(Cc3ccccc3Cl)c(=O)n2C)n1C`, with -55.5% (active).
The figure for `Cc1ccc(OC(=O)c2c(C)nn(-c3ccccc3)c2C)cc1` is 96.3%.
With `COc1ccc(CCNC(=O)c2ccc(CS(=O)(=O)c3ccc(Br)cc3)o2)cc1OC`, the binding response (% of control) was 107%.
Take `CCN(CC)CCn1c(N)c(S(=O)(=O)c2ccccc2)c2nc3ccccc3nc21`: the binding response (% of control) is 104%.
For `CCc1nc(NCCO)c(C#N)c2c1CCCC2`, the binding response (% of control) is 92.9%.
As to `O=C(COc1ccc(Cl)cc1)N1CCN(c2cccc(C(F)(F)F)c2)CC1`, the binding response (% of control) is 107%.
The figure for `Cc1ccsc1C1C(C#N)=C(N)OC2=C1C(=O)CC(C)(C)C2` (stereo unspecified) is 118%; for `Cc1ccc(NC(=O)NCC(c2cccnc2)N2CCOCC2)cc1` (stereo unspecified) it is 105%; for `Cc1ccc(C)c(OCC(=O)N2CCN(C(=O)c3ccco3)CC2)c1` it is 24.4% (active).
Then `COCCCN1C(=O)C(=O)/C(=C(/O)c2ccc3c(c2)CC(C)O3)C1c1cccnc1` (stereo unspecified), with 68.3%; and `CC(C)=C1SC(N2CCN(c3ccc(C)c(Cl)c3)CC2)=NC1=O`, with 99.9%.
As for `O=C(CCNc1n[nH]c(=O)[nH]c1=O)N/N=C\c1ccc(Br)cc1`, the binding response (% of control) is 100%.
The figure for `CCOc1ccccc1NC(=O)CCN1CCN(S(=O)(=O)c2ccc(OC)cc2)CC1` is 102%; for `Oc1ccc(N=Nc2nccs2)c(O)c1` it is -16.2% (active).
The figure for `COc1ccc(C(CC(=O)N2CCN(c3ccccc3)CC2)c2c(O)cc(OC)cc2OC)cc1` (stereo unspecified) is 99.5%.
The figure for `CCc1cccc(C)c1NC(=S)N(CCCN1CCN(C)CC1)Cc1cccs1` is 105%.
